Rows were chosen to be rich in hits. Some 2.6% of all compounds tested hit in one or more screens of this group.
TROY signal inh – blocks TROY-dependent signaling in reporter cells. inhibition, % at 10 µM. Q293 LMP1-TROYcd NF-kB luciferase reporter, 4 h. AID 1347056. actives 0.98% (n = 360,000);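 active means compounds whose plate-normalised and pattern-corrected inhibition of the luciferase reporter signal at the single screening dose is 50% or more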
aDG glyco up – increases alpha dystroglycan glycosylation; AID 624168; actives 0.22% (n = 360,000); Pro5-aDG cells, alpha-DG glycosylation AlphaScreen (IIH6); 0% Pro5, 100% B10-LARGE cell signal; activation, % at 10 µM;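 active means activation of at least 8% versus controls, or a plate z-score of at least 8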;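 further: Pro5 are CHO cells carrying HIG-tagged alpha-DG that lacks glycosylation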
LGR2 antag – blocks bursicon-induced cAMP signaling via Drosophila LGR2. HEK293 LGR2, CRE-luciferase, bursicon-stimulated, 4 h. inhibition, % at 9.99 µM. actives 0.35% (n = 380,000). AID 720647;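 active means drop in luminescence signal, shown as inhibition above about 50% in the replicate tests, limit read from the data, passing the limit was not always enough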;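 further: agonist challenge used bursicon conditioned medium at about half maximal strength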
EBV LMP1 NFkB – Epstein-Barr LMP1 NF-kappaB reporter inhibition; LMP1-induced NF-kappaB luciferase reporter cells, luminescence; inhibition, % at 12.5 µM; actives 0.69% (n = 350,000); AID 504558; in the data active means inhibition above about 41%;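 further: 0% = neutral control wells and 100% = reference inhibitor control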
HSP90 refold inh – HSP90 refolding inhibition in rabbit reticulocyte lysate | actives 0.91% (n = 290,000) | luciferase refolding luminescence, 3 h | inhibition, % at 5.6 µM;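 active means inhibition above the screen-wide mean plus 3 SD, computed separately per campaign, cut at about 16% in these data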;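 further: 0% = DMSO wells and 100% = 60 µM geldanamycin wells; inhibitors lower the luminescence because luciferase stays unfolded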
TWEAK Fn14 block – TWEAK-Fn14 signaling inhibition. TWEAK-stimulated Fn14 reporter cells, luciferase luminescence, 8 h. inhibition, % at 10 µM. actives 2% (n = 360,000); in the data active means inhibition above about 50%
HSP90 confirm – confirmation of HSP90 inhibitors; shares compounds with HSP90 refold inh; rabbit reticulocyte lysate, luciferase refolding luminescence, 3 h; inhibition, % at 5.9 µM; actives 64% (n = 2,300); in the data active means inhibition above about 18%;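 further: 0% = vehicle wells and 100% = reference inhibitor wells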
luciferase ctr – counter-screen for HSP90 inhibitors: inhibitors of firefly luciferase | shares compounds with HSP90 refold inh | purified native firefly luciferase, luminescence | inhibition, % at 5.9 µM | actives 48% (n = 2,300);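 active means inhibition above the mean inhibition of all tested sample wells plus 3 SD, cut at about 10% in these data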;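 further: 0% = DMSO with luciferase and 100% = wells lacking luciferase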
Target sequence (P08659 whole entry, looked up): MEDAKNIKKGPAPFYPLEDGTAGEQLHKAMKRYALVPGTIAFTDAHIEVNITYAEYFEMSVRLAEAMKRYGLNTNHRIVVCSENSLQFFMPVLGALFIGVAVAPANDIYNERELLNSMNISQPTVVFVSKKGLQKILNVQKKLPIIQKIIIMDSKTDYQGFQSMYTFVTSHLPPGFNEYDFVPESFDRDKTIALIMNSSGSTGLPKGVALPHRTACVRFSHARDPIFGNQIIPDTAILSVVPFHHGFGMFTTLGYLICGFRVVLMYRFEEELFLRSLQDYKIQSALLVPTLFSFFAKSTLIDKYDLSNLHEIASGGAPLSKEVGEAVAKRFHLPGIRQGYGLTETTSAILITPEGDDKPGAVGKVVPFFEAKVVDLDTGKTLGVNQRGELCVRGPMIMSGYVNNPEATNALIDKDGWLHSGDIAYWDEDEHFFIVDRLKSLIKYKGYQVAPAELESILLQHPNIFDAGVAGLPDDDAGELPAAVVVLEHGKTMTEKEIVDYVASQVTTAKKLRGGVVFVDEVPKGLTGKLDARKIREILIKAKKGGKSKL
Numbers without * were called inactive; . = not tested or not shown.

SMILES	TROY signal inh	aDG glyco up	LGR2 antag	EBV LMP1 NFkB	HSP90 refold inh	TWEAK Fn14 block	HSP90 confirm	luciferase ctr
O=C([C@@H]1[C@@H](CO)[C@@H]2Cn3c(ccc(-c4ccccc4F)c3=O)[C@H]1N2C(=O)C1CCC1)N1CCOCC1	.	.	1.3	.	.	.	.	.
C[C@@H]1CCCCO[C@@H](CN(C)CC2CCCCC2)[C@H](C)CN([C@H](C)CO)C(=O)c2cc(NC(=O)Cc3ccccc3)ccc2O1	.	.	-3.9	.	.	.	.	.
O=C(C[C@@H]1C=C[C@@H](NC(=O)CC2CC2)[C@H](CO)O1)NCC(F)(F)F	.	.	-4.4	.	.	.	.	.
CC(C)NC(=O)Nc1cccc2c1O[C@@H](CN(C)S(C)(=O)=O)[C@@H](C)CN([C@@H](C)CO)C2=O	.	.	9.9	.	.	.	.	.
COC(=O)c1ccc(CN2CC(=O)N3[C@@H](CO)[C@@H](c4ccc(Br)cc4)[C@@H]3C2)cc1	.	.	-6.1	.	.	.	.	.
C[C@@H]1CN([C@@H](C)CO)C(=O)Cc2cc(NC(=O)NC3CCCCC3)ccc2O[C@H]1CN(C)Cc1ccc(-c2ccccc2)cc1	.	.	21.6	.	.	.	.	.
C(=C\c1ccccc1)/CN1CCN(C(CCc2ccccc2)c2nnnn2-c2ccc3c(c2)OCCO3)CC1 (configuration not stated)	14.9	-0.2	12.9	.	.	19.6	.	.
COc1ccc(OC)c(S(=O)(=O)NCCc2csc(-c3cccnc3)n2)c1	-8.6	0.1	20.3	-3.2	-0.5	25.4	.	.
Oc1ccc(-c2csc(Nc3ccccn3)n2)cc1	-27.4	0.1	-86.3	-29.3	20.8*	6.1	-2.2	-12.0
Oc1ccc(-c2cn3cc(C(F)(F)F)ccc3n2)cc1	-54.7	0.0	42.7	35.5	17.0*	28.2	49.1*	39.6*
CC(=O)Nc1sc2c(c1C#N)CCCC2	-41.5	0.0	.	-3.9	2.1	-23.7	.	.
Cc1ccc(S(=O)c2snnc2C)cc1 (configuration not stated)	-11.7	0.2	-10.0	-1.0	3.8	7.4	.	.
CCc1cc(=O)oc2cc(OCc3ccc(C(=O)O)o3)ccc12	-49.7	0.0	-22.4	-0.9	27.4*	-25.2	32.7*	-3.4
C[C@H]1CN([C@@H](C)CO)C(=O)c2cc(C3=CCCCC3)cnc2O[C@H]1CN(C)C(=O)NC1CCCC1	.	.	16.1	.	.	.	.	.
Cc1ccc(C(=O)Nc2cccc(C(=O)N/N=C/c3ccccc3F)c2)cc1	-29.5	-0.1	-73.8	58.7*	18.8*	-10.3	-2.0	-14.5
Cc1ccc(-n2cc(C(=O)c3ccccc3O)cn2)cc1	46.8	-0.2	.	78.3*	31.1*	83.0*	61.3*	48.2*
C[C@@H]1CN([C@@H](C)CO)C(=O)Cc2cc(NC(=O)Nc3ccc(C(F)(F)F)cc3)ccc2O[C@H]1CN(C)S(=O)(=O)c1ccccc1	.	.	2.2	.	.	.	.	.
O=C(C[C@H]1C=C[C@@H](NC(=O)C2CCC2)[C@H](CO)O1)NC1CCC1	.	.	21.5	.	.	.	.	.
CCOC(=O)N1CCN(S(=O)(=O)c2ccc(C(=O)Nc3nc4ccccc4s3)cc2)CC1	8.1	0.5	1.8	-11.8	4.0	35.1	.	.
CCO[C@H]1OC(C(=O)N2CCN(C)CC2)=C[C@@H](c2csc3ccccc23)[C@@H]1CCCO	-6.4	0.2	14.2	5.6	17.5*	2.5	-3.6	-5.7
COc1cccc(/C=C2\SC(=O)NC2=O)c1OCc1ccc(C(=O)O)cc1	-19.0	-0.3	-37.1	0.5	22.8*	-5.7	-6.1	-15.6
O=C(Nc1ccc(C(=O)O)cc1)Nc1ccc([N+](=O)[O-])cc1	12.2	-0.1	9.3	-3.0	-7.4	16.7	.	.
Nc1ccc2c(c1)C(=O)c1ccccc1-2	-10.8	0.0	-4.1	5.3	.	-20.7	.	.
COc1ccc(/C=N/n2c(-c3ccco3)nc3ccccc3c2=O)cc1	-12.0	0.0	-25.2	-3.3	19.0*	15.3	-0.2	-5.8
O=C(NCc1ccco1)c1ccccc1Br	7.2	0.1	.	-19.1	18.6*	-1.5	-0.3	-6.0
SMILES	TROY signal inh	aDG glyco up	LGR2 antag	EBV LMP1 NFkB	HSP90 refold inh	TWEAK Fn14 block	HSP90 confirm	luciferase ctr
COc1ccc(-c2cc(C(=O)NC3CC3)c3ccccc3n2)cc1	-14.8	-0.1	0.9	-1.7	-2.6	17.7	.	.
O=C(c1ccc(-c2nc3ccccc3s2)s1)N1CCOCC1	.	.	76.4*	.	63.8*	.	84.8*	79.0*
Cn1cc(/C=C/C(=O)c2ccccc2)c2ccccc21	21.0	-0.1	.	-11.9	19.9*	71.0*	35.8*	44.9*
Cc1c(C)c2ccc(OCc3ccc(C(=O)O)o3)c(C)c2oc1=O	-61.6	-0.1	.	1.8	75.4*	48.9	86.8*	44.9*
C[C@@H]1CN([C@H](C)CO)C(=O)Cc2cc(NS(C)(=O)=O)ccc2O[C@@H]1CN(C)S(=O)(=O)c1ccc(Cl)cc1	.	.	15.0	.	.	.	.	.
COc1ccc2c3c(n(C)c2c1)[C@@H](CO)N(C(=O)Nc1ccccc1F)CC31CCN(C(=O)c2ccccc2)CC1	.	.	-31.7	.	.	.	.	.
Cc1cccnc1CN1CCN(C(=O)CCc2nnc(CCc3ccccc3)o2)CC1	-23.3	0.0	-12.1	-23.1	4.9	-25.0	.	.
COc1cc(/C=C2\C(=O)N(CCC#N)N=C2C)c(Br)cc1OC(C)C	19.8	0.3	.	3.8	17.6*	17.1	1.6	4.2
C[C@@H]1CN([C@H](C)CO)C(=O)Cc2cc(NS(C)(=O)=O)ccc2O[C@H]1CN(C)S(=O)(=O)c1cn(C)cn1	.	.	9.7	.	.	.	.	.
Oc1cccc(/C=C/c2ccc3cccc(O)c3n2)c1	-25.3	0.1	-3.5	-1.6	6.3	19.2	.	.
COCC(=O)Nc1ccc2c(c1)C(=O)N(C)[C@@H]1CC[C@H](CC(=O)NCc3ccccc3)O[C@@H]1CO2	.	.	-16.3	.	.	.	.	.
Cc1ccc(Nc2cc(C)nn2-c2nc(C)cc(C)n2)cc1	2.7	1.3	.	12.9	3.1	-5.0	.	.
COc1ccc(C(=O)Nc2ccc(C)cn2)c(OC)c1	75.9*	-0.1	.	75.0*	88.0*	102.4*	87.8*	81.8*
O=c1c2sc(-c3ccccc3)cc2nc2n1CCC2	22.1	-0.1	.	23.7	24.2*	74.0*	48.4*	32.1*
CCCN1C[C@H](C)[C@@H](OC)CN(C)C(=O)c2cc(NC(=O)Nc3ccccc3F)ccc2OC[C@@H]1C	.	.	-7.8	.	.	.	.	.
Cc1ccc(-c2csc(Nc3ccccn3)n2)cc1	31.4	0.2	81.5*	33.4	18.8*	82.3*	26.3*	17.1*
CCOc1ccc(C(=O)Nc2cccc(C(=O)O)c2)cc1Cl	-52.0	0.0	75.6*	38.7	87.8*	35.5	88.0*	72.5*
Cc1cc(C(=O)N/N=C/c2ccc3ccccc3c2)n[nH]1	0.7	0.1	-13.8	-11.4	35.5*	-6.6	-9.6	-26.8
CC(=O)N1CC2(C1)[C@@H](c1ccc(-c3ccccc3C)cc1)[C@@H](CO)N2C(C)=O	.	.	-4.3	.	.	.	.	.
N/C(=N\OC(=O)c1ccc(Cl)cc1)c1ccccn1	69.7*	-0.1	89.9*	35.3	57.1*	101.2*	19.7*	89.3*

From PubChem
